# Laboratory results published in article PMC7862700, “An all-to-all approach to the identification of sequence-specific readers for epigenetic DNA modifications on cytosine”.
# How the values were obtained:
# Test in all cases: DAPPL (digital affinity profiling via proximity ligation, sequencing); 10 mM Tris-HCl pH 7.5, 50 mM NaCl, 1 mM DTT, 4% glycerol, room temperature, 30 min; GST-TFs on glutathione beads, 16-mer random dsDNA library, 0.1% formaldehyde crosslink after washing; high values mean tight binding
# [1] = biological target: T1, FLI1 (Homo sapiens, UniProt Q01543 1-452); conditions: protein: recombinant; tags: N-terminal GST; dsDNA, one strand shown
# T1 sequence: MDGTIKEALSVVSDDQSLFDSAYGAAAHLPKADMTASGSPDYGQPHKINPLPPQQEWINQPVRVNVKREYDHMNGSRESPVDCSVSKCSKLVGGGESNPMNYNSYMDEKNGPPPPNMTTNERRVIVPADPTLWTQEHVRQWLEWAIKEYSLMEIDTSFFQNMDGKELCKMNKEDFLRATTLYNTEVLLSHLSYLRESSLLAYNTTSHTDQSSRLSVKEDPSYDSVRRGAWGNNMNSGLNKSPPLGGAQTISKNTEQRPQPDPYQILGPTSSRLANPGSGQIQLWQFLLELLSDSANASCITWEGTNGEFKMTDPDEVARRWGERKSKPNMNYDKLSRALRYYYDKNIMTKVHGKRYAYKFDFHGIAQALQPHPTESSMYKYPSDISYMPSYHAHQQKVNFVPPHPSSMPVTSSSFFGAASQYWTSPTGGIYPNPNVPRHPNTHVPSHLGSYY
# How it was run: (§1)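 Binding signal is defined as a hexamer's read frequency for one factor over its frequency for the tag-only sample. To obtain reads, GST-fused human transcription factors were expressed in yeast, captured on glutathione beads, barcoded with DNA and pooled with that sample. Pools met 200 nmole of a 16-mer random double-stranded DNA library in Tris/NaCl/DTT/glycerol buffer for 30 min at room temperature before washing, 0.1% formaldehyde crosslinking, proximity ligation (BsaI/T4 ligase, 1 h, 37 °C), PCR and Illumina NextSeq500 sequencing.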
# [2] = biological target: T2, ELK1 (Homo sapiens, UniProt P19419 1-428); conditions: protein: recombinant; tags: N-terminal GST; dsDNA, one strand shown
# T2 sequence: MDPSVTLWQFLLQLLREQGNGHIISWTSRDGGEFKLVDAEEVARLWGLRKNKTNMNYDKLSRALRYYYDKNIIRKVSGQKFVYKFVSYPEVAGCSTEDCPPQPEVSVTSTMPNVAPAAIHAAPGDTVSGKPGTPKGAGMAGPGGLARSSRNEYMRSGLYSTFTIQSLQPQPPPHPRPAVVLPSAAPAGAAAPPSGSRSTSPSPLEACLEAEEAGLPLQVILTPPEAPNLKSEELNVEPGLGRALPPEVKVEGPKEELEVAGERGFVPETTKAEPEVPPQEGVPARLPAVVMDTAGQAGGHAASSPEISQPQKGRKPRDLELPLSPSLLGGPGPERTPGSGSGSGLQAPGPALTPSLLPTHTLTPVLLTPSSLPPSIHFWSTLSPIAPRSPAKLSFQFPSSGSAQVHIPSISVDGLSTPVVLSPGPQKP
# How it was run: as §1
# [3] = biological target: T3, GABPA (Homo sapiens, UniProt Q06546 1-454); conditions: protein: recombinant; tags: N-terminal GST; dsDNA, one strand shown
# T3 sequence: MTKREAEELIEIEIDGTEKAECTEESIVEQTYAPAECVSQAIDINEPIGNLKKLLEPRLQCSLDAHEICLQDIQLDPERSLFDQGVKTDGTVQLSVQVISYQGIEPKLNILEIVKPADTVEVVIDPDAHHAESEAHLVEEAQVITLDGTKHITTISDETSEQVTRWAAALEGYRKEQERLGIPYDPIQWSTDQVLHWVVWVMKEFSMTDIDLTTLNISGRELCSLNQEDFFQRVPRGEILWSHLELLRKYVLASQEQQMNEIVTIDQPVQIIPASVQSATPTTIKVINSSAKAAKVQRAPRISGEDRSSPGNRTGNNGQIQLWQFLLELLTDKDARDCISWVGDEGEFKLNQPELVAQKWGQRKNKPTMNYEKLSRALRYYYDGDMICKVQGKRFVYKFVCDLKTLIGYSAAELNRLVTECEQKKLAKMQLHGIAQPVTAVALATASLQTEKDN
# How it was run: as §1
# [4] = biological target: T4, ERG (Homo sapiens, UniProt P11308 1-479); conditions: protein: recombinant; tags: N-terminal GST; dsDNA, one strand shown
# T4 sequence: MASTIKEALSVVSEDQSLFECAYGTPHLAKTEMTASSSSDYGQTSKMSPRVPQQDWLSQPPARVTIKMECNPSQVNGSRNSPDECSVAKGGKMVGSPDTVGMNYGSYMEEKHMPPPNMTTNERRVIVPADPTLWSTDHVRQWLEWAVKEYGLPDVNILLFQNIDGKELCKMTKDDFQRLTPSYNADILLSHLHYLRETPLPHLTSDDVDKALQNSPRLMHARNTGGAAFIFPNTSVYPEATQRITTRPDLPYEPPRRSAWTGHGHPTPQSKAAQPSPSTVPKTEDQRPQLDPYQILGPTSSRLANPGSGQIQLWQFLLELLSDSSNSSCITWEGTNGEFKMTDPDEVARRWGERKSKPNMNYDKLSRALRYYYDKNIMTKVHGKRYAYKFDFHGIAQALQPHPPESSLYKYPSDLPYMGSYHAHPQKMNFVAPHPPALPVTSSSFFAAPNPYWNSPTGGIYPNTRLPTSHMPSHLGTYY
# How it was run: as §1
# [5] = biological target: ELF1 (Homo sapiens, UniProt P32519 1-619); conditions: protein: recombinant; tags: N-terminal GST; dsDNA, one strand shown
# Sequence of ELF1 (P32519 whole entry): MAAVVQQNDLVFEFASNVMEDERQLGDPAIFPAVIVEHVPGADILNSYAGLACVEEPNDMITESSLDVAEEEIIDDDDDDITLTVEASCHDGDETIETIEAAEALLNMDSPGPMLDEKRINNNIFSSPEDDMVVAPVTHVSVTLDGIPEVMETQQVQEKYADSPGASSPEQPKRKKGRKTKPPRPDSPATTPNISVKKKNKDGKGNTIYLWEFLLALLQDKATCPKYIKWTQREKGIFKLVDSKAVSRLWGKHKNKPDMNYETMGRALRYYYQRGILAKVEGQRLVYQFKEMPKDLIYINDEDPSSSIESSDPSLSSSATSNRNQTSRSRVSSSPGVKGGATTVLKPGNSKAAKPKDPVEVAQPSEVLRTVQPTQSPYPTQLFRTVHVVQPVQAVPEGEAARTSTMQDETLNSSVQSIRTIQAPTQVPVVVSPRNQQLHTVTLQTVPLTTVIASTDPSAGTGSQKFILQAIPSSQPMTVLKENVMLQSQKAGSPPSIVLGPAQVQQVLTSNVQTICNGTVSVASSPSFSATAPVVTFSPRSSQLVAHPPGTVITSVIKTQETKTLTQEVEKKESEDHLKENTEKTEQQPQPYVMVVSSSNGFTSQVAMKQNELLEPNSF
# How it was run: as §1
# [6] = biological target: T5, EHF (Homo sapiens, UniProt Q9NZC4 1-300); conditions: protein: recombinant; tags: N-terminal GST; dsDNA, one strand shown
# T5 sequence: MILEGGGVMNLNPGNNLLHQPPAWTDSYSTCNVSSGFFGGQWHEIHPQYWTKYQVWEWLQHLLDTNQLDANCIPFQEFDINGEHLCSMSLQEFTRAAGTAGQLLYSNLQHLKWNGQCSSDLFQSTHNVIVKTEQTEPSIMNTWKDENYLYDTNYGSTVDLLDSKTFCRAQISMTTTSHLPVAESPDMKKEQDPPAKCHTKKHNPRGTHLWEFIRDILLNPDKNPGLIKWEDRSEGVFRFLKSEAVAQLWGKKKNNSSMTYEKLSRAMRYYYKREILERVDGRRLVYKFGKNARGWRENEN
# How it was run: as §1
# [7] = biological target: SPI1 (Homo sapiens, UniProt P17947 1-270); conditions: protein: recombinant; tags: N-terminal GST; dsDNA, one strand shown
# How it was run: as §1
# [8] = biological target: SPIB (Homo sapiens, UniProt Q01892 1-262); conditions: protein: recombinant; tags: N-terminal GST; dsDNA, one strand shown
# Sequence of SPIB (Q01892 whole entry): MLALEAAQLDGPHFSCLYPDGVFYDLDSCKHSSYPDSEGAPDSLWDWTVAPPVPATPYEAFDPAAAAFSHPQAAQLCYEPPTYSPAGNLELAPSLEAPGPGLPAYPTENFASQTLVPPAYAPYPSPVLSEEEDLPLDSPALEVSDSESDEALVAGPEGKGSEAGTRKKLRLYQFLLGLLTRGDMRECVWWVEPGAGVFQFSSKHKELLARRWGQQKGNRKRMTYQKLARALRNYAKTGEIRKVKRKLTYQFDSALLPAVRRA
# How it was run: as §1
# [9] = biological target: T6, ELK3 (Homo sapiens, UniProt P41970 1-407); conditions: protein: recombinant; tags: N-terminal GST; dsDNA, one strand shown
# T6 sequence: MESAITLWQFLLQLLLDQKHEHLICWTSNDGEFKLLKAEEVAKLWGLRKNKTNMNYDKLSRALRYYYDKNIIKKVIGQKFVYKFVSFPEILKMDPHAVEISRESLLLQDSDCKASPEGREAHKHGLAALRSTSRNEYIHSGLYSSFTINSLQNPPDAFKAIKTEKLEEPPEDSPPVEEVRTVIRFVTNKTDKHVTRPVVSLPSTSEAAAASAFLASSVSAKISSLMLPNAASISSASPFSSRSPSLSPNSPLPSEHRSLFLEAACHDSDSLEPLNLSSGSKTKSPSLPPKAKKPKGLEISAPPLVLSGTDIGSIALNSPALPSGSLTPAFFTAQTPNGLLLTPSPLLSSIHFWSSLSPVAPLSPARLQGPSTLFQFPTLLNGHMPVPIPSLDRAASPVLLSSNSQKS
# How it was run: as §1
# [10] = biological target: T7, FEV (Homo sapiens, UniProt Q99581 1-238); conditions: protein: recombinant; tags: N-terminal GST; dsDNA, one strand shown
# T7 sequence: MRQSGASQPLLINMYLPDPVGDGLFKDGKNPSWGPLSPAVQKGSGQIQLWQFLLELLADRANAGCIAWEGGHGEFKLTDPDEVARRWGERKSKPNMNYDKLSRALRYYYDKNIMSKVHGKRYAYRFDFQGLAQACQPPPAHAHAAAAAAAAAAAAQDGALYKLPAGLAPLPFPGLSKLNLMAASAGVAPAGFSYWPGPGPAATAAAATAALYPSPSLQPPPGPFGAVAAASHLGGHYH
# How it was run: as §1
# [11] = biological target: ETV5 (Homo sapiens, UniProt P41161 1-510); conditions: protein: recombinant; tags: N-terminal GST; dsDNA, one strand shown
# Sequence of ETV5 (P41161 whole entry): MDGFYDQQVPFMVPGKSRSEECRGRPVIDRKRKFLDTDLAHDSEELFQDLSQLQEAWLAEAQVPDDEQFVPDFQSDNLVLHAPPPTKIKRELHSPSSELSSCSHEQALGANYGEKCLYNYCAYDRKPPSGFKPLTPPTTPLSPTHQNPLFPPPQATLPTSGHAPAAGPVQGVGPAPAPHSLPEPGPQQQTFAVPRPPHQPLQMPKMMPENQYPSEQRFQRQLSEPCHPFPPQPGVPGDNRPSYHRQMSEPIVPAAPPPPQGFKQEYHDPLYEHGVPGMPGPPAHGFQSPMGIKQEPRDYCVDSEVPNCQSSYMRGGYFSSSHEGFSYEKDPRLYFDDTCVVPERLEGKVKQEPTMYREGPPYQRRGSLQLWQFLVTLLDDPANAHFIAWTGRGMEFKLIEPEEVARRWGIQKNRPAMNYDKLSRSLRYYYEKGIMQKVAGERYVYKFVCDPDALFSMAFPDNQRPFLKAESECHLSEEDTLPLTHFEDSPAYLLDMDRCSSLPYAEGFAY
# How it was run: as §1
# [12] = biological target: HSF1 (Homo sapiens, UniProt Q00613 1-529); conditions: protein: recombinant; tags: N-terminal GST; chain copies: 3; dsDNA, one strand shown
# Sequence of HSF1 (Q00613 whole entry): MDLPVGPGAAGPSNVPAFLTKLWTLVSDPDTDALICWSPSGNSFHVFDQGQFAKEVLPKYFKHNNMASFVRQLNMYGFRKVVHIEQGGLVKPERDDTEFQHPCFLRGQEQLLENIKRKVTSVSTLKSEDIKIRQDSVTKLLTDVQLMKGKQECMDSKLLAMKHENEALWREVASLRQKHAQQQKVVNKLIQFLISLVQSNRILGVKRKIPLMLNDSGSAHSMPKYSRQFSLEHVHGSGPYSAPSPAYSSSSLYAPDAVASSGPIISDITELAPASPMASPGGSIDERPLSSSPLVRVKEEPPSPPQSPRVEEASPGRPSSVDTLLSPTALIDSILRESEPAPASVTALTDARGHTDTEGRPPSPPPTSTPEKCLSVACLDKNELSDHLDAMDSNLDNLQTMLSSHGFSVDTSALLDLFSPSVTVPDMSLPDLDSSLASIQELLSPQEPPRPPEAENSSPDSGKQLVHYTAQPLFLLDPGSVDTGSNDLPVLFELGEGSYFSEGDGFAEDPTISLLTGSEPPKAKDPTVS
# How it was run: as §1
# [13] = biological target: T8, SPIC (Homo sapiens, UniProt Q8N5J4 1-248); conditions: protein: recombinant; tags: N-terminal GST; dsDNA, one strand shown
# T8 sequence: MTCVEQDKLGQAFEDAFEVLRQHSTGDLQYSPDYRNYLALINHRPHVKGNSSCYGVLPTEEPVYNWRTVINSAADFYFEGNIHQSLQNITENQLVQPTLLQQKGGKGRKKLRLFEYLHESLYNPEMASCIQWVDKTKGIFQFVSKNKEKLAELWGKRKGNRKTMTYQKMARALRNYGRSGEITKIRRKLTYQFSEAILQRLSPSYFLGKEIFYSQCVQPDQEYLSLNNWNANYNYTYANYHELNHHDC
# How it was run: as §1
# [14] = biological target: ELF4 (Homo sapiens, UniProt Q99607 1-663); conditions: protein: recombinant; tags: N-terminal GST; dsDNA, one strand shown
# Sequence of ELF4 (Q99607 whole entry): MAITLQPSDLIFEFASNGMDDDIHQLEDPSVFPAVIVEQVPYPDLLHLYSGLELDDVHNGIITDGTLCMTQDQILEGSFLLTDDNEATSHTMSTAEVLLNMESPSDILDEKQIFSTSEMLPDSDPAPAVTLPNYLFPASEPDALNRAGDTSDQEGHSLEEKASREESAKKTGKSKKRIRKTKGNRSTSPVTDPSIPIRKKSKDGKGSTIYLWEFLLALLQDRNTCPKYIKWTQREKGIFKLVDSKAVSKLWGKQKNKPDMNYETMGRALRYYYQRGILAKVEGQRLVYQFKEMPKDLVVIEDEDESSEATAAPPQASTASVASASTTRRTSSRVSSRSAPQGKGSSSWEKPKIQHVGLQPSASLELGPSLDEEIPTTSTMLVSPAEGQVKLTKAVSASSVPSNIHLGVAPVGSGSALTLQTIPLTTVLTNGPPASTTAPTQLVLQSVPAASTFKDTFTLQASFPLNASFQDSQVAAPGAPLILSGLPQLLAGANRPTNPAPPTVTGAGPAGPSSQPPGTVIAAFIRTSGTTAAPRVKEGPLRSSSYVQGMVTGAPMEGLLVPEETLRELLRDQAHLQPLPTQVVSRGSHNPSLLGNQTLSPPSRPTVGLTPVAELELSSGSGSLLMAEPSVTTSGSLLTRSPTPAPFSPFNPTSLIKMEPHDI
# How it was run: as §1
# [15] = biological target: T9, ELK4 (Homo sapiens, UniProt P28324-2 1-405); conditions: protein: recombinant; tags: N-terminal GST; dsDNA, one strand shown
# T9 sequence: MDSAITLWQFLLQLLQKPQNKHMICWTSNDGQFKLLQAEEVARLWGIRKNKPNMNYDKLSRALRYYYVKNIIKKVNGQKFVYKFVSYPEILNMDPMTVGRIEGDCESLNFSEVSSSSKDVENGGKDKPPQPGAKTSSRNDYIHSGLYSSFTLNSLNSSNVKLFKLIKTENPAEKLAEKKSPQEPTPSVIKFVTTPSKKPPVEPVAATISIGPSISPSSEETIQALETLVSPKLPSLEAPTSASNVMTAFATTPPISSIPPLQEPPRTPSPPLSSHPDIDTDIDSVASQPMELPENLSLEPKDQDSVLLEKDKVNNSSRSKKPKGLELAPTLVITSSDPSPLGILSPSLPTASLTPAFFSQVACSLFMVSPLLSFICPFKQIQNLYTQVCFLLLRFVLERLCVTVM
# How it was run: as §1
# [16] = biological target: T10, ETV2 (Homo sapiens, UniProt O00321 1-342); conditions: protein: recombinant; tags: N-terminal GST; dsDNA, one strand shown
# T10 sequence: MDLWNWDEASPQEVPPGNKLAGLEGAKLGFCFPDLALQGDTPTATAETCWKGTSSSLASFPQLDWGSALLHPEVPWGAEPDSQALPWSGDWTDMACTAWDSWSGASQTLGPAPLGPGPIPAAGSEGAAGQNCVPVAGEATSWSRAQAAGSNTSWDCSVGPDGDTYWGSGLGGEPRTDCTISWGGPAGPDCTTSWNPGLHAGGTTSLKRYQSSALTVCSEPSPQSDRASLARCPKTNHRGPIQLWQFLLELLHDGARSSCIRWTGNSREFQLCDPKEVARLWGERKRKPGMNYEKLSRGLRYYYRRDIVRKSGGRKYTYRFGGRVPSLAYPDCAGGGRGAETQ
# How it was run: as §1
# [17] = biological target: T11, ELF3 (Homo sapiens, UniProt P78545 1-371); conditions: protein: recombinant; tags: N-terminal GST; dsDNA, one strand shown
# T11 sequence: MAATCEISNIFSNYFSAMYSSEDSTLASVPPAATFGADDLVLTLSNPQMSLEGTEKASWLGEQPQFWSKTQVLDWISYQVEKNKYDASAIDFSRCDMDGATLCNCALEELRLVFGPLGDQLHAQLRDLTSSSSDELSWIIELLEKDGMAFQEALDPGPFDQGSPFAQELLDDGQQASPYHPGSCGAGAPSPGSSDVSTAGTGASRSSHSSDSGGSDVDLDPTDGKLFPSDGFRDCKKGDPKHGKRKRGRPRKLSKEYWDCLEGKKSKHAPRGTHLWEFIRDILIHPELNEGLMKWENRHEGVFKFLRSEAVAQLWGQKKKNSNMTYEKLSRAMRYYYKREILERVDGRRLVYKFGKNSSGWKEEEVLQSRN
# How it was run: as §1
# [18] = biological target: CRX (Homo sapiens, UniProt O43186 1-299); conditions: protein: recombinant; tags: N-terminal GST; dsDNA, one strand shown
# Sequence of CRX (O43186 whole entry): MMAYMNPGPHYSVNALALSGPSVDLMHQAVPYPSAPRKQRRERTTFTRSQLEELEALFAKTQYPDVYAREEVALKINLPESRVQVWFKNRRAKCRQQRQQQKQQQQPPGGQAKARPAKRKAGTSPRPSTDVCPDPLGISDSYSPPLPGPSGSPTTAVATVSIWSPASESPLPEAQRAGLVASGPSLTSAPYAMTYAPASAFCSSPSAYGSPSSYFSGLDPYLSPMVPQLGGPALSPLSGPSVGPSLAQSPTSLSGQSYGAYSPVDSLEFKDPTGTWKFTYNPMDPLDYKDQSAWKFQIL
# How it was run: as §1
# [19] = biological target: ETV1 (Homo sapiens, UniProt P50549 1-477); conditions: protein: recombinant; tags: N-terminal GST; dsDNA, one strand shown
# Sequence of ETV1 (P50549 whole entry): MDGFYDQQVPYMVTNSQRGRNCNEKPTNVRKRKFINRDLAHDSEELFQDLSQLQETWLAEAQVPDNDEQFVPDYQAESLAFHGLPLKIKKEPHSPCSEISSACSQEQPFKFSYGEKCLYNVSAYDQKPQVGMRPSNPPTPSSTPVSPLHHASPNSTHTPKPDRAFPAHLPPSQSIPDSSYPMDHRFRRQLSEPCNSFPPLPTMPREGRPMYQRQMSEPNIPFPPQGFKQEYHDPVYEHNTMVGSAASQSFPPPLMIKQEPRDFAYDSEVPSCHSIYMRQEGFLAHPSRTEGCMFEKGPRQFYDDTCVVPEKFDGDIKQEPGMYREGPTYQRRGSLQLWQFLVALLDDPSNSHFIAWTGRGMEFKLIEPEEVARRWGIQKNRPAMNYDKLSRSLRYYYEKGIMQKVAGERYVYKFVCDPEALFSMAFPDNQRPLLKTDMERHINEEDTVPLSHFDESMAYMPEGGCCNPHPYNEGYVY
# How it was run: as §1
sequence,measurement,setting,value
CCTGAT,binding signal,[1],"1.27 fold enrichment (6-mer frequency, TF over GST control)"
same,binding signal,[2],"1.56 fold enrichment (6-mer frequency, TF over GST control)"
same,binding signal,[3],"1.5 fold enrichment (6-mer frequency, TF over GST control)"
same,binding signal,[4],"1.42 fold enrichment (6-mer frequency, TF over GST control)"
same,binding signal,[5],"1.38 fold enrichment (6-mer frequency, TF over GST control)"
same,binding signal,[6],"1.45 fold enrichment (6-mer frequency, TF over GST control)"
same,binding signal,[7],"1.5 fold enrichment (6-mer frequency, TF over GST control)"
same,binding signal,[8],"1.6 fold enrichment (6-mer frequency, TF over GST control)"
same,binding signal,[9],"1.45 fold enrichment (6-mer frequency, TF over GST control)"
same,binding signal,[10],"1.32 fold enrichment (6-mer frequency, TF over GST control)"
same,binding signal,[11],"1.49 fold enrichment (6-mer frequency, TF over GST control)"
same,binding signal,[12],"1.32 fold enrichment (6-mer frequency, TF over GST control)"
same,binding signal,[13],"1.42 fold enrichment (6-mer frequency, TF over GST control)"
same,binding signal,[14],"1.59 fold enrichment (6-mer frequency, TF over GST control)"
same,binding signal,[15],"1.5 fold enrichment (6-mer frequency, TF over GST control)"
same,binding signal,[16],"1.55 fold enrichment (6-mer frequency, TF over GST control)"
same,binding signal,[17],"1.34 fold enrichment (6-mer frequency, TF over GST control)"
same,binding signal,[18],"1.44 fold enrichment (6-mer frequency, TF over GST control)"
same,binding signal,[19],"1.46 fold enrichment (6-mer frequency, TF over GST control)"
